67 compounds from PubChem BioAssay AID2501 (Southern Research Specialized Biocontainment Screening …, 2010) can be followed below.

About 1,200 (55%) of roughly 2,200 compounds were called active. Cut-off not given; nearly all actives show IC50 up to about 92 µM. So high a share suggests a set chosen from earlier hits. The list shows a part of the results.

The test is described as follows: counter assay for TAg ATPase ADP read-out – biochemical, ADP-Hunter, fluorescence, counter-screen (AID 2501).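 Further: purified T antigen ATPase.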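 On inhibition: higher means more inhibition.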 Conditions: series mostly up to 100 µM.
`Cc1cc(-c2n[nH]c(=S)n2/N=C/C=C/c2ccco2)n[nH]1`: the IC50 was 97.4 µM (active).

Consider `O=C(Cn1c(=O)n(Cc2ccco2)c(=O)c2c3c(sc21)CCCCC3)Nc1ccccc1`, for which the IC50 result was “inactive”. For `O=c1[nH]c2cc3c(cc2cc1C(c1nnnn1CC1CCCO1)N1CCCCCC1)OCCO3` (configuration not stated), the IC50 result is “inactive”. The value for `c1ccc(-c2cccc(-c3ccccn3)n2)nc1` was “inactive”; that for `COc1cc(/C=N/n2nnnc2N)ccc1O` was 2.77 µM (active); that for `N#C/C(=C\c1ccc(O)c(O)c1)C(=O)N1CCc2ccccc21` was 9.2 µM (active). For the compound `O=S(=O)(Nc1c(S(=O)(=O)c2ccccc2)c2nc3ccccc3nc2n1C1CCCCC1)c1ccccc1`, the IC50 result is “inactive”. For `Cc1oc2c(O)c(O)ccc2c(=O)c1-c1cnn(-c2ccccc2)c1`, the IC50 was 9.31 µM (active). The value for `COc1ccccc1-n1cc(CN2CCN(C3CCCCC3)C(CCO)C2)cn1` (configuration not stated) was “inactive”; that for `COc1ccc(/C=N/NC(=O)c2cc(O)c(O)c(O)c2)cc1Cn1cc([N+](=O)[O-])cn1` was “inactive”. For the compound `O=C(O)CC1(Cc2nc(-c3cccs3)no2)CCCC1`, the IC50 result was “inactive”. For `O=C(NCc1cccs1)Nc1cc(Cl)ccc1Cl`, the concentration for half-maximal inhibition (IC50) was 91.1 µM (active). The value for `COc1c(O)ccc2c1CN1CCc3cc4c(cc3C1C2)OCO4` (configuration not stated) was “inactive”. As to `N#Cc1c(Nc2ccccc2Cl)s[nH]c1=O`, the IC50 entry is “inactive”. With `COc1cc(/C=N/NC(=O)c2nnn(-c3nonc3N)c2-c2cccs2)ccc1O`, the IC50 was 3.94 µM (active).

As to `Cc1c(C)n(Cc2ccccc2)c2ncnc(NN)c12`, the IC50 entry was “inactive”. Regarding `CCOc1ccccc1NC(=O)NC(C)c1ccncc1` (configuration not stated), the IC50 entry is “inactive”. The value for `COc1cc(/C(C)=N/NC(=O)Cc2c(C)[nH][nH]c2=O)ccc1O` was 3.72 µM (active). `COc1cccc(C2C(C(C)=O)=C(O)C(=O)N2CCNCCO)c1` (configuration not stated): the IC50 entry was “inactive”. The value for `COc1ccc2nc(COC(=O)c3cccs3)c(C(C)=O)[n+]([O-])c2c1` was “inactive”; that for `COc1ccc(NC(=O)c2sc(=S)[nH]c2N)cc1` was 8.22 µM (active). With `S=c1nc[nH]c2nc[nH]c12`, the IC50 result is “inactive”. As for `Oc1ccc(/C=N/Nc2nccnc2Cl)cc1`, the IC50 is 3.29 µM (active). Turning to `Cc1cccc(C)c1NC(=O)CSCC(=O)c1ccc(O)c(O)c1`, the IC50 was 10.3 µM (active).

On to `COc1cc(/C=C2/C(=N)N3C(=NC2=O)SN=C3S(=O)(=O)C(C)C)ccc1OS(=O)(=O)c1ccccc1`, for which the IC50 result is “inactive”. On to `COc1cc(/C=N/NC2=NCCCCC2)ccc1O`, for which the IC50 is 4.15 µM (active). The value for `COc1cc(C#CC#CCN2CCCCC2)ccc1O` was 5.76 µM (active); that for `C=CCSc1nc(N)c(NC(=O)c2ccco2)c(=O)[nH]1` was “inactive”. On to `COc1ccccc1CNC(=O)c1ccc(CS(=O)Cc2cccc(Cl)c2)o1` (configuration not stated), for which the IC50 was 12.8 µM (active). As to `COc1ccccc1C1/C(=C(/O)c2ccc(C)cc2)C(=O)C(=O)N1CC(C)O` (configuration not stated), the IC50 result is “inactive”. Take `Cc1cc(C)nc(NC2=NCC(=O)N2c2cc(Cl)cc(Cl)c2)n1`: the IC50 result was “inactive”. The value for `COc1ccc(OC)c(C2CC(=O)N3CN(c4cccc(Cl)c4C)CSC3=C2C#N)c1` (configuration not stated) was “inactive”; that for `CN(C)c1ccc(Nc2nc(-c3cccnc3)cs2)cc1` was 5.96 µM (active).

As for `Cc1ccc(C)c(S(=O)(=O)N2CCCCC2CCNC(=O)C(=O)NCc2ccco2)c1` (configuration not stated), the IC50 result was “inactive”. On to `N#Cc1c(-c2ccco2)cc(-c2ccccc2)[nH]c1=O`, for which the IC50 result is “inactive”. Turning to `CCN(CC)CCCN(C(=O)c1cccs1)c1nc(-c2ccc(OC)cc2)cs1`, the IC50 entry is “inactive”. In the case of `N#Cc1nc(Cc2cccc3ccccc23)oc1NCCN1CCOCC1`, the IC50 result is “inactive”. The value for `CCOC(=O)C1=C(O)/C(=C\c2ccc(O)c(OCC)c2)N=C1C` was 9.47 µM (active); that for `COc1cc(OC)cc(C(=O)NCC(=O)N2CCN(c3ccc(O)cc3)CC2)c1` was 8.71 µM (active). Regarding `CCCCn1nc(NS(=O)(=O)c2cccc3nonc23)c2cc3cccc(C)c3nc21`, the IC50 is 20.5 µM (active). On to `COCCN(C(=O)COC(=O)c1cc2c(s1)CCC2)c1c(N)n(Cc2ccccc2)c(=O)[nH]c1=O`, for which the IC50 entry was “inactive”. For `O=C(O)c1ccc(COc2ccccc2C=C2C(=O)c3ccccc3C2=O)cc1`, the IC50 result is “inactive”. Turning to `O=C(Nc1nnc(COc2ccccc2)s1)C1CCN(S(=O)(=O)c2ccc(Cl)cc2)CC1`, the IC50 result is “inactive”. For `O=C1CCCC/C1=C\Nc1ccc(O)cc1`, the IC50 is 4.32 µM (active). On to `Nc1nc2ccc(S(=O)(=O)N3CCCCC3)cc2s1`, for which the IC50 result is “inactive”. As for `CCN(CC)P(=O)(C(NC(=O)OC)C(F)(F)C(F)(F)C(F)(F)C(F)F)N(CC)CC` (configuration not stated), the IC50 entry was “inactive”.

For `O=Nc1ccc(NOC(=O)c2ccccc2Br)cc1`, the IC50 was 22.1 µM (active). The value for `COc1cc(/C=N/N2C(=O)CSC2=S)cc(Br)c1O` was 13.3 µM (active). With `O=c1c2ccccc2sn1-c1cc(S(=O)(=O)N2CCOCC2)ccc1N1CCOCC1`, the IC50 is 12.5 µM (active). For `COc1ccc(/C=N/NC(=O)c2ccc(Br)cc2)cc1CN1CCOCC1`, the IC50 was 13 µM (active). Take `O=C(OC1CCCCC1=O)c1cc(=O)c2ccccc2o1` (configuration not stated): the IC50 result was “inactive”. On to `COc1ccc2c(c1OC)C(=O)N1c3ccccc3N=C(c3ccc([N+](=O)[O-])cc3)CC21` (configuration not stated), for which the IC50 result was “inactive”. Turning to `CC(NC(=O)Nc1ccc(O)cc1)(C(F)(F)F)C(F)(F)F`, the IC50 is 6.77 µM (active). In the case of `CC(=O)NCCc1c[nH]c2ccc(O)cc12`, the IC50 is 7 µM (active). The value for `CCN(c1ccccc1)S(=O)(=O)c1ccc(Cl)c(NC(=O)COC(=O)c2cc(O)c3ccccc3c2O)c1` was “inactive”; that for `CCN(CC)c1ccc(NC(=S)NC(=O)C2CCC2)cc1` was 7.07 µM (active); that for `Cc1ccc(NC(=S)NCC2CCN(C(C)c3ccccc3)C2)cc1C` (configuration not stated) was “inactive”. As to `CCOc1cc(N2CCOCC2)c(OCC)cc1NC(C)C(=O)N1CCC(C)CC1` (configuration not stated), the IC50 is 5.37 µM (active). Consider `O=C(CCN1C(=O)C2CCCCC2C1=O)N1CCN(S(=O)(=O)c2cccc(F)c2)CC1` (configuration not stated), for which the IC50 entry was “inactive”. The value for `NNc1nc(-c2ccccc2)nc(-c2ccccc2)c1Br` was “inactive”; that for `Nc1c(-c2ccccc2)c(CN2CCOCC2)nn1-c1ccc(F)cc1` was “inactive”. As to `COc1ccc(C(=O)Nc2ccc3c(c2)CCCN3C(=O)c2cccs2)c(OC)c1`, the IC50 entry is “inactive”. The value for `C=CCOc1cccc(CNc2ccc3[nH]c(=O)[nH]c3c2)c1` was 4.29 µM (active). On to `O=C(N/N=C(\c1ccccc1)c1cccnc1)c1cc(O)ccc1O`, for which the IC50 was 3.71 µM (active).

For `CC(=O)N1c2c(cc(Br)cc2S(=O)(=O)N2CCCCC2)CC1C` (configuration not stated), the IC50 entry was “inactive”. Take `COc1ccc(N=Cc2c(O)cc(C)oc2=O)cc1`: the half-maximal inhibitory concentration (IC50) was 6.29 µM (active).

Take `CN1C=CC=C/C1=C(\C#N)c1nc2ccccc2[nH]1`: the IC50 was 4.36 µM (active).
